In PubChem BioAssay (NCI):
This is part of a sample that, as a whole, favours compounds with a hit. Of some 83,000 tested, about 20% had one in any assay.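 Each cell line was grown in a 96-well plate and treated with one concentration of compound for 48 hours. Values below 10 were considered active.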 A number with no mark means an inactive call. Calls of active or inactive are those of the source.

Columns and labels:
Assay in all cases: NCI-60 one-dose screen, 48 h (100 = growth as untreated, 0 = no growth, -100 = all killed)
NCI-H23 lung = details: 10 µM unless noted
NCI-H226 lung = details: 10 µM unless noted
NCI-H322M lung = details: 10 µM unless noted
HOP-62 NSCLC = details: 10 µM unless noted
NCI-H460 lung = details: 10 µM unless noted
HOP-92 NSCLC = details: 10 µM unless noted
NCI-H522 lung = details: 10 µM unless noted
A549/ATCC NSCLC = details: 10 µM unless noted
786-0 renal = details: 10 µM unless noted
COLO 205 colon = details: 10 µM unless noted
DU-145 prostate = details: 10 µM unless noted
K-562 leukemia = details: 10 µM unless noted
MALME-3M melanoma = details: 10 µM unless noted
MDA-MB-231 breast = details: 10 µM unless noted
RXF 393 renal = details: 10 µM unless noted
SF-268 CNS = details: 10 µM unless noted
SF-295 CNS = details: 10 µM unless noted
SF-539 CNS = details: 10 µM unless noted
UACC-257 melanoma = details: 10 µM
M14 melanoma = details: 10 µM unless noted

Structure (SMILES) | growth (NCI-H23 lung) | growth (NCI-H226 lung) | growth (NCI-H322M lung) | growth (HOP-62 NSCLC) | growth (NCI-H460 lung) | growth (HOP-92 NSCLC) | growth (NCI-H522 lung) | growth (A549/ATCC NSCLC) | growth (786-0 renal) | growth (COLO 205 colon) | growth (DU-145 prostate) | growth (K-562 leukemia) | growth (MALME-3M melanoma) | growth (MDA-MB-231 breast) | growth (RXF 393 renal) | growth (SF-268 CNS) | growth (SF-295 CNS) | growth (SF-539 CNS) | growth (UACC-257 melanoma) | growth (M14 melanoma)
N#Cc1ncc(-c2ccc(F)c(F)c2F)c(NC2CCCCCC2)n1 | 88.1% | 93.8% | 85.7% | 82.3% | 98.9% | 65.1% | 72% | 89.3% | 87.1% | 99.8% | 95.8% | 76.8% | 131% | 67% | 77.5% | 66.6% | 97.8% | 93.7% | 81.5% | 97.8%
COc1ccc(/C=C/c2cc(N3CCOCC3)c3cc(F)c(F)cc3n2)cc1OC | 42.3% | 34.8% | 30% | 63.9% | 25.2% | 49.7% | 7.5% (active) | 44.6% | 40.8% | 11.8% | 48.3% | 28.9% | 49.3% | 45.9% | 52.2% | 31.4% | 31.4% | 28.9% | 45.4% | 31.6%
O=C(Nc1ccc(OCc2nnc(-c3ccc(Cl)cc3)o2)c(F)c1)Nc1ccc(Cl)c(Cl)c1 | 47.3% | 78.7% | 54.7% | 47.5% | 29.2% | 59% | 40.4% | 32.2% | 90% | 70.3% | 34.4% | 67.3% | 33.4% | 26.3% | 50.7% | 53.3% | 62.5% | 45% | 74.4% | 61.5%
O=C(O)C(Cc1ccccc1)N1C(=O)/C(=C/C(Cl)=C/c2ccc([N+](=O)[O-])cc2)SC1=S (stereo not given) | 16.1% | 71.2% | 70.9% | 47.7% | 50.1% | 20% | 0.83% (active) | 81.2% | -31.6% (active) | 17.4% | 35% | 9.61% (active) | 3.53% (active) | 29.5% | -47.1% (active) | 19.2% | 88.8% | 29.6% | 18.1% | -13.7% (active)
COc1ccc(C(=O)c2cc(OC)c(OC)c(OC)c2)cc1/C=C/C(=O)c1ccc2c(c1)OCO2 | -3.44% (active) | 0.564% (active) | 52.9% | 69.8% | 14.6% | 64% | -43% (active) | 53.5% | 29.6% | 27.9% | 33.8% | 12.9% | 12.5% | 11.2% | 17.4% | 8.85% (active) | 77.3% | -33.8% (active) | 51.3% | 25.3%
CN(C)c1ccc(-c2ccc(-c3ccc(C(=N)N)cn3)o2)cc1 | 20.9% | 21.3% | -0.109% (active) | -69.8% (active) | -86.8% (active) | -61.2% (active) | -72.9% (active) | -48.7% (active) | -66.6% (active) | -93.7% (active) | -65.2% (active) | -46.7% (active) | -75.5% (active) | -84.4% (active) | -81% (active) | -49.2% (active) | -69.7% (active) | -87.4% (active) | -83.8% (active) | -74.4% (active)
COc1ccccc1CNCCCN1C(=O)c2ccc3c4c(ccc(c24)C1=O)C(=O)N(CCCNCCCCNCCCCN)C3=O | 6.63% (active) | 27% | -21.5% (active) | 22.2% | 0.275% (active) | -6.2% (active) | -40.8% (active) | -3.81% (active) | 23.3% | -45.4% (active) | 9.88% (active) | 7.51% (active) | -83.9% (active) | 8.05% (active) | 22.6% | 4.92% (active) | 2.29% (active) | 11% | -56.2% (active) | -5.69% (active)
COc1ccc(/C=C2\CCCC3=C2NC(C)=NC3c2ccc(OC)c(OC)c2)cc1OC (stereo not given) | 29.1% | -22.4% (active) | 47.4% | 32.1% | 0.649% (active) | 30.1% | -7.42% (active) | 18% | 9.19% (active) | -29.8% (active) | 7.29% (active) | 5.92% (active) | -0.933% (active) | 7.16% (active) | -16.6% (active) | 20% | 3.05% (active) | 17.1% | 20.2% | -42.1% (active)
